Most compounds without a hit are left out; they make up all but 1.3% or so of the library.
RXFP1 agonist = qHTS Assay for Agonists of the Relaxin Receptor RXFP1; HEK293T-RXFP1 cAMP TR-FRET, 30 min; response scale: percent of porcine relaxin response, buffer zero; AID 2676, 2010; Potency, µM (top dose mostly 57.5 µM), without a hit: at the top dose activation, most hits filed as activators; 0.3% of 370,000 active; Relaxin receptor 1 (Homo sapiens), Q9HBX9; active means well fitted activation curve with a large enough effect; inconclusive means small, poorly fitted or top-dose-only effect; further: potency means the concentration at half of the fitted maximal effect; on the % scale 0 is the no-effect control and ±100 the full control effect; nearly all actives have a fitted effect of over 60% in size
Target sequence (Q9HBX9 whole entry, looked up): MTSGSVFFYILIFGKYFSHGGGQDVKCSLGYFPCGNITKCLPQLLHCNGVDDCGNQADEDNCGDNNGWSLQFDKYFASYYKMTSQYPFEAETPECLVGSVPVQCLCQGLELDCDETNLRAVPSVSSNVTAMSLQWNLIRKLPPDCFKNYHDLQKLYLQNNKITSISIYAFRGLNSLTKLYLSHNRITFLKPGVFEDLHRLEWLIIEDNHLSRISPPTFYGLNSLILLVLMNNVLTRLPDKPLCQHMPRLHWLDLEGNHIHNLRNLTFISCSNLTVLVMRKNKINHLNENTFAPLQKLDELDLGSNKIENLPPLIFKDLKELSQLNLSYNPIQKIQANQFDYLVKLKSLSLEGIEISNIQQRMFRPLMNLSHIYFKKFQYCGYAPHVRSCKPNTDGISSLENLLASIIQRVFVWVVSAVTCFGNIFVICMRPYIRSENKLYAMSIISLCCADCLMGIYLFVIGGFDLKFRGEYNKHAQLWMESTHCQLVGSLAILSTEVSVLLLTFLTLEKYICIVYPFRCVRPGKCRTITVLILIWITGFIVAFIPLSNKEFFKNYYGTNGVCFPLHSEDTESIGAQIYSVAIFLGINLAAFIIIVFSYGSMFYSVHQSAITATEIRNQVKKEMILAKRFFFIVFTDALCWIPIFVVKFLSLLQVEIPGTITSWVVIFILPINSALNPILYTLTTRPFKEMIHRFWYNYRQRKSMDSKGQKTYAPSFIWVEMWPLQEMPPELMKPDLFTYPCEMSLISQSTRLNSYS
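Agonist response is measured as cAMP accumulation in an RXFP1-transfected HEK293T line under PDE4 inhibition. Values are scaled between buffer-only and 29 nM porcine relaxin, and EC50s come from standard Hill equation fits.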
RXFP1 antagonist = qHTS Assay for Antagonists of the Relaxin Receptor RXFP1 | 0.59% of 350,000 active | Relaxin receptor 1 (Homo sapiens), Q9HBX9 | HEK293-RXFP1, relaxin-stimulated cAMP HTRF, 30 min; stronger effect = lower value | activity change, negative = inhibition, % at 57.5 µM;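 active means activity change of -60% or lower, but not beyond a set lower limit; inconclusive means change between -60% and -40%, or beyond the set limit; inactive means change above -40%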; further: on the % scale 0 is the no-effect control and ±100 the full control effect
Akt phos inh = HTS Assay for Inhibitors of Akt Phophorylation: Primary Screen; Neuro2A IGF-stimulated pAkt S473 HTRF, 20 min; stronger effect = lower value; activity change, % for hits at 50 µM; 0.32% of 360,000 active; in the data active means activity change below about -80%; inconclusive means mostly about -51% to -80%; further: on the % scale 0 is the no-effect control and ±100 the full control effect
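Single-point screen (50 µM final compound) in Neuro2A cells stimulated 20 min with 6 nM IGF at 37 deg C. After lysis, Ser473-phosphorylated Akt read by HTRF (ex 330 nm, em 615/665 nm) as the 665/615 ratio.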
gsp ag = qHTS for Agonist of gsp, the Etiologic Mutation Responsible for Fibrous Dysplasia/McCune-Albright Syndrome: qHTS. gsp mutant cells, cAMP HTRF, 30 min. Potency, µM (doses to about 76.9 µM), without a hit: at the top dose activation (cAMP increase), most hits filed as activators. 0.13% of 340,000 active; active means well fitted activation curve with a large enough effect; inconclusive means small, poorly fitted or top-dose-only effect, or another doubt; inactive means no such curve, though single readings can be large or run the other way; cell line not stated here;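 further: phosphodiesterase inhibitor Ro 20-1724 added with compounds to block cAMP breakdown; potency means the concentration at half of the fitted maximal effect; nearly all actives have a fitted effect of over 60% in size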
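Cells stably selected in G418 were plated at 2000/well, grown 16-24 hr, then given compounds in DMSO with the PDE inhibitor […] (300 uM solution added) for 30 min at 37C; cAMP was read by HTRF.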
gsp antagonist = qHTS for Antagonists of gsp, the Etiologic Mutation Responsible for Fibrous Dysplasia/McCune-Albright Syndrome: qHTS. gsp-mutant cells, cAMP HTRF, 30 min. Potency, µM (titrated, usually from 76.9 µM), for the others: at the top dose activity change, negative = inhibition, most hits filed as inhibitors. 0.4% of 340,000 active; calls by dose curve; cell line not stated here;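 further: intracellular cAMP measured with PDE inhibitor Ro 20-1724 present during compound exposure; potency means the concentration at half of the fitted maximal effect; on the % scale 0 is the no-effect control and ±100 the full control effect; nearly all actives have a fitted effect of over 65% in size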
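HTRF cAMP measurement after 30 min RT detection following 30 min, 37C compound treatment alongside […] (added as 300 uM solution) in G418-selected cells seeded at 2000/well and grown 16–24 h.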
An asterisk follows results filed as active; i = inactive; ? = inconclusive; · = no result given; [ ] = dose if it differs, or a comment.

SMILES	RXFP1 agonist	RXFP1 antagonist	Akt phos inh	gsp ag	gsp antagonist
COc1cccc(/C=N/Nc2ncnc(Cl)c2N)c1O	3%	-39	i	-10%	-1%
COc1cc(C)nc(N(C)S(=O)(=O)c2ccccc2Cl)n1	2%	-1	i	-1%	32µM*
Cc1ccc(C)c(N2CCN(C(=O)C3CCCN(c4ncnc5c4nc4n5CCCCC4)C3)CC2)c1 (stereo not given)	3%	-83*	i	12%	?
Cn1c(=O)c([N+](=O)[O-])c(NCCCn2ccnc2)c2ccccc21	16%	-2	i	8%[15.4 µM]	13%
CCn1c(CSc2nc3ccccc3s2)nnc1SCC(=O)c1ccc2c(c1)OCCO2	-1%	4	-108%*	-8%	?
CCO[C@@H]1OC(C(=O)N2CCN(Cc3ccc4c(c3)OCO4)CC2)=C[C@H](C2CCCCC2)[C@H]1CCCO	-4%	·	i	·	?
COc1cccc(-c2nc(CS(=O)(=O)CC(=O)Nc3c(C)cc(C)cc3C)c(C)o2)c1	-5%	-7	·	·	·
Cc1ccc(-n2c(=O)c3ccc(C(=O)NCc4ccccc4Cl)cc3n(Cc3cccc(F)c3)c2=O)cc1	32µM*	·	·	·	·
Cc1cccc(NS(=O)(=O)c2cc([N+](=O)[O-])ccc2C)n1	4%	-62*	i	2%[15.4 µM]	8%
COc1ccc(CCNC(=O)CCn2cccc2)cc1OC	1%	10	-101%*	-34%	-10%
Cc1cccc(C(=O)N(Cc2ccco2)Cc2ccccc2F)c1	-3%	-72*	·	·	·
O=C(O)c1ccc(/C=N\Nc2ccc(S(=O)(=O)N3CCOCC3)cc2[N+](=O)[O-])cc1	2%	-7	i	?	1%
CC(C)CNC(=O)c1ccccc1NC(=O)Nc1ccccc1	3%	12	-105%*	15%	11%
C=C(CCC(=O)c1ccccc1)C(=O)c1ccccc1	1%	-67*	i	-11%	9%
CCC(C)NC(=O)c1ccccc1NC(=O)Nc1ccccc1 (stereo not given)	3%	5	i	-21%	-8%
O=C(Nc1cccc2c1CCCC2)c1ccc(Cl)c([N+](=O)[O-])c1	-1%	-70*	i	10%[15.4 µM]	-8%
Cc1ccc(C)c(OCCC(=O)OCC(=O)NCCNC(=O)COC(=O)CCOc2cc(C)ccc2C)c1	2%	-62*	i	-12%[15.4 µM]	-9%
COc1ccc(-c2csc(NC(C)=O)n2)cc1OC	3%	-1	i	-4%	2%
COc1ccc(-c2noc(-c3ccccc3C(=O)NCc3ccco3)n2)cc1	1%	-6	-110%*	1%	-9%
CC[n+]1c(/C=C/N(C)c2ccccc2)n(-c2ccccc2)c2ccc(-c3nc4ccccc4s3)cc21	4%	-60*	i	2%[15.4 µM]	?
Cc1ccc(C)c(-n2cc(CNCCCn3cccn3)c(-c3ccccc3)n2)c1	-1%	-21	i	-32%[15.4 µM]	1%
O=C(Nc1ccccc1F)c1ccc(Cn2nc(N3CCN(c4ccccc4)CC3)ccc2=O)o1	-2%	-10	·	·	·
C/C(CC(=O)Nc1ccc2c(c1)OCCO2)=N\NC(=O)COc1ccc(C)cc1	1%	-77*	i	?	0%
CC(C)(C)c1ccc(/C([O-])=C(/C(=S)NCc2ccco2)[n+]2ccccc2)cc1	25µM*	·	·	·	·
Cc1c(C(=O)OCC2CCCO2)[nH]c2c1C(=O)CC(c1ccc(N(C)C)cc1)C2 (stereo not given)	-1%	-35	i	-26%	40µM*
SMILES	RXFP1 agonist	RXFP1 antagonist	Akt phos inh	gsp ag	gsp antagonist
O=C(Cn1ncc2c3ccccc3n(Cc3cccc(Cl)c3)c2c1=O)NC1CCCCCC1	7%	-2	·	·	·
Cc1ccc(CNC(=O)CN(C)S(=O)(=O)c2ccc3c(c2)n(C)c(=O)c(=O)n3C)cc1	10%	-68*	i	18%	-3%
COc1ccc(CCNC(=O)C(=O)NCC(c2cccs2)S(=O)(=O)c2ccccc2)cc1 (stereo not given)	-2%	·	·	·	·
CCOc1ccc(NC(=O)Cn2cnc3sc(C)c(S(=O)(=O)N4CCN(c5ccccc5OC)CC4)c3c2=O)cc1	0%	-16	·	·	·
CCC(C(=O)OCCN1CCOC(c2ccccc2)C1C)c1ccccc1 (stereo not given)	·	-37	·	·	·
Cc1ccc(S(=O)(=O)N(C)CC(=O)Nc2ccc(C)cn2)cc1	1%	-3	i	1%	-4%
COc1ccc(CCNC(=O)c2cnn(-c3ccc(F)cc3)c2C2CCN(C(=O)OC(C)(C)C)CC2)c(OC)c1	0%	-17	·	·	·
Cc1ccccc1C(=O)Nc1nc(-c2ccc(Br)cc2)ns1	8%	-5	·	·	·
CN(C)c1cccc(C(=O)Nc2cccc(F)c2)c1	0%	-1	i	-26%	-13%
O=C(NCc1ccc(Cl)cc1)C1CCN(c2nn3cc(-c4ccc(F)cc4)nc3s2)CC1	0%	-8	·	·	·
N#Cc1c(NC(=O)CS(=O)(=O)c2ccc(Cl)cc2)sc2c1CCCCC2	1%	-3	·	·	·
CS(=O)(=O)Nc1ccc(C2=NN(C(=O)c3ccco3)C(c3ccccc3F)C2)cc1 (stereo not given)	0%	-14	i	-32%	28µM*
CCOc1ccccc1NC(=O)C1C(c2ccccc2)C1(Cl)Cl (stereo not given)	·	-7	i	-8%	·
N#Cc1c(-c2cccs2)nc(SCc2ccc(Cl)cc2)[nH]c1=O	16µM*	-3	i	73%[15.4 µM]	16%
CCC(=O)c1ccc(OCC(O)Cn2c(C)nc3ccccc32)cc1 (stereo not given)	3%	-16	i	28µM*	-39%
O=C(Nc1ccccc1F)c1ccc2nc(N3C(=O)CCC3=O)sc2c1	-2%	-18	-120%*	0%	-16%
Cc1nn(Cc2ccc(Cl)c(Cl)c2)c(C)c1NC(=O)c1cc(-c2ccco2)on1	1%	-25	i	5%	32µM*
C=CCNC(=O)C1CCN(S(=O)(=O)c2cccs2)CC1	-2%	-1	i	-6%	-3%
CC(=O)c1c(C)nc2ccccc2c1N	0%	3	i	11%	-9%
CCOc1ccc(-n2c(=O)c3c(C)c(C)sc3n(Cc3c(F)cccc3Cl)c2=O)cc1	4%	1	·	·	·
CCCn1ccc2c(OCC(=O)Nc3ccccc3C(=O)OCC)cccc2c1=O	2%	·	·	·	·
O=C1NN=C(c2ccc(Br)cc2)CC1c1ccc(Cl)cc1 (stereo not given)	2%	-61*	i	-20%	-3%
CCc1ccc(NC(=O)C2CCCN(S(=O)(=O)c3cnc[nH]3)C2)cc1 (stereo not given)	-2%	-116*	·	-19%	10%
